High-throughput results as filed in PubChem BioAssay.
This excerpt belongs to a sample that is enriched for hits.
PRC2 inh – blocks human EZH2/PRC2 H3K27 methylation; Q15910; DELFIA TRF, 1 h; inhibition, % at 12.5 µM; 57,000 compounds, 0.35% hits; AID 651548;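 active = mean inhibition of replicates at least 50% and every single replicate also reaching 50%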;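 note: dimethyl H3K27 on biotinylated H3 21-44 peptide detected by antibody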
Large screens that a line does not name were inactive.

COc1cc(/C=N/NC(=O)c2ccc(C(=O)NO)cc2)cc(OC)c1OC	none
CS(=O)(=O)N(CC(=O)Nc1ccccc1Br)c1cc(Cl)c(Cl)cc1Cl	none
NC(=O)CSc1nc2ccccc2n1Cc1ccccc1F	none
O=C(CCCCC(=O)N/N=C/c1cccc(Oc2ccccc2)c1)NO	none
Cn1nnnc1SCC(=O)Nc1ccc(F)cc1	none
O=C(Cn1cnc2scc(-c3ccccc3)c2c1=O)Nc1ccc(Oc2ccccc2)cc1	none
O=C(NO)c1ccc(C(=O)N/N=C/c2cccc(O)c2O)cc1	PRC2 inh 76
O=C(NO)c1cccc(C(=O)N/N=C/c2cccc(O)c2O)c1	PRC2 inh 79
OCCCNc1nc(-c2ccccc2Cl)c2cc(Br)ccc2n1	none
C[C@@H]1CN([C@H](C)CO)S(=O)(=O)c2ccc(-c3ccccc3)cc2O[C@H]1CN(C)Cc1cccc(F)c1	PRC2 inh 55.1
Cc1ccc(-c2nc3cc(Cl)ccc3o2)cc1NC(=O)COc1ccc(Br)cc1	none
Cc1ccc(-n2c(SCC(=O)NCC3CCCO3)nc3sc(C)c(C)c3c2=O)cc1C (stereo not given)	none
O=C(O)CCCCCCC(=O)N/N=C/c1ccc(F)cc1	none
COc1ccc(N(CC(=O)Nc2ccc(I)cc2C)S(C)(=O)=O)cc1Cl	none
CCC(CO)NS(=O)(=O)c1ccc(OC)c(-c2nnc3c4ccccc4c(C)nn23)c1 (stereo not given)	none
COC(=O)Cc1c(CCC(=O)O)oc2cc(C)cc(O)c2c1=O	none
O=C(CCCCC(=O)N/N=C/c1cccc(O)c1O)NO	none
Cc1ccc(NC(=O)CSc2nccc(C)n2)cc1	none
C=CCNC(=O)[C@H]1[C@@H]2C(=O)O[C@@H](c3ccccc3)[C@@H](c3ccccc3)N2[C@@H](c2ccc(O)cc2)[C@]12C(=O)Nc1ccccc12	none
Cc1cc(CSc2cc(C)c(Cl)cc2C)no1	PRC2 inh 56.2
O=C(CSc1n[nH]c(-c2ccc(Cl)cc2Cl)n1)Nc1cc(C(F)(F)F)ccc1Cl	none
O=C(O)CC(C(=O)Nc1ccc(Cl)cc1)N1CCCCC1 (stereo not given)	none
CS(=O)(=O)N(CC(=O)Nc1cccc2ccccc12)c1ccc(I)cc1	none
COc1cc([C@H]2OC[C@H]3[C@@H]2CO[C@H]3c2ccc(OC)c(OC)c2)ccc1O	none
CC(CC[C@]1(C)C2CCC=C(CO)[C@]2(C)CC[C@H]1C)CC(=O)O (stereo not given in full)	none
COC(=O)CNC(=O)c1cc2cc(Cl)ccc2oc1=O	none
CCCCN(C)S(=O)(=O)c1ccc(C)c(-c2nnc3c4ccccc4c(C)nn23)c1	none
N#Cc1ccccc1NC(=O)COc1ccccc1[N+](=O)[O-]	none
c1cnc(SCCCCOc2ccc3c(c2)CCC3)nc1	PRC2 inh 54
CN(CC(=O)Nc1cccc(I)c1)S(=O)(=O)c1ccc(Cl)cc1	PRC2 inh 52.5
C/C(=C\C(=O)O)CCC1C(C)(O)CCC2C(C)(CO)CCCC12C (stereo not given)	PRC2 inh 65.4
Cc1cc(C)nc(NS(=O)(=O)c2ccc(N)cc2)n1	none
Cc1cc(C(F)(F)F)nc(SCC(=O)Nc2sc3c(c2C#N)CCCC3)n1	none
Cc1cccc(NC(=O)CC(C(=O)O)N2CCOCC2)c1 (stereo not given)	none
O=C(CSc1nnc(NC(=O)c2ccc(Cl)c(Cl)c2)s1)Nc1ccc(F)c(F)c1F	none
COC(=O)c1ccc(NC(=O)CN(C)S(=O)(=O)c2ccc3ccccc3c2)cc1	none
CCCc1c(OCCCOc2ccc(OCC(=O)O)cc2)ccc(CC=O)c1O	PRC2 inh 55
COC(=O)CN(c1cccc(C)c1)S(=O)(=O)c1ccc(Cl)c(Cl)c1	none
CN(C)S(=O)(=O)N(CC(=O)O)c1ccccc1	none
CCCCC/C=C\C/C=C\C/C=C\C/C=C\CCCCCC(=O)O	none
C[C@@H]1O[C@@H](O[C@H]2[C@H](O[C@H]3CC[C@@]4(C)C(CC[C@]5(C)C4CC=C4C6CC(C)(C)CC[C@]6(C(=O)O[C@@H]6O[C@H](CO[C@@H]7O[C@H](CO)[C@@H](O[C@@H]8O[C@@H](C)[C@H](O)[C@@H](O)[C@H]8O)[C@H](O)[C@H]7O)[C@@H](O)[C@H](O)[C@H]6O)CC[C@]45C)[C@]3(C)CO)OC[C@H](O)[C@@H]2O)[C@H](O)[C@H](O)[C@H]1O (stereo not given in full)	none
Cc1cc(Oc2ccccc2)nc(SCC(=O)Nc2ccc(Cl)cc2Cl)n1	none
O=[N+]([O-])c1cccc(S(=O)(=O)NCCOc2cccc(Cl)c2Cl)c1	none
COC(=O)C1=CO[C@@H](O[C@@H]2O[C@H](CO)[C@@H](O)[C@H](O)[C@H]2O)[C@@H]2[C@@H](C)[C@@H](O)[C@@H](OC(=O)/C=C/c3ccc(O)c(O)c3)[C@H]12	none
O=S(=O)(Nc1ncccn1)c1ccc(NC(=S)Nc2ccc3c(c2)CCC3)cc1	none
CC1(C)CC[C@]2(C(=O)O[C@@H]3O[C@H](CO)[C@@H](O)[C@H](O)[C@H]3O)CC[C@]3(C)C(=CCC4[C@@]5(C)C[C@@H](O)[C@H](O)C(C)(C)C5CC[C@]43C)C2[C@@H]1O (stereo not given in full)	PRC2 inh 68
C[C@@H]1CN([C@H](C)CO)S(=O)(=O)c2ccc(C#CC3CC3)cc2O[C@H]1CN(C)Cc1cccc(F)c1	none
CC(=O)N(C)c1ccc(OCC(O)Cn2c3ccc(Cl)cc3c3cc(Cl)ccc32)cc1 (stereo not given)	none
Cc1cc(C)nc(SCC(O)COc2ccc(Cl)cc2)n1 (stereo not given)	none
CCCCCCCCc1ccc(-c2ccc(C(=O)O)cc2)cc1	PRC2 inh 72.0
C[C@@H]1CN([C@H](C)CO)C(=O)c2cc(NS(=O)(=O)c3cccs3)ccc2O[C@@H]1CN(C)Cc1ccc(-c2ccccc2)cc1	PRC2 inh 53.7
O=C(NO)c1cccc(C(=O)N/N=C/c2cc(Br)cc(Br)c2O)c1	none
COc1ccc(-n2c(SCC(=O)Nc3ccc(F)cc3F)nnc2-c2ccco2)cc1	none
C[C@@H]1CC[C@]2(C(=O)O)CC[C@]3(C)C(=CCC4[C@@]5(C)CC[C@@H](O)[C@](C)(C(=O)O)C5CC[C@]43C)C2[C@H]1C (stereo not given in full)	none
